Source: PubChem BioAssay
Compounds with a hit are over-represented: about 5.4% of the library has one in this group of screens.
MPTP block – inhibitors of mitochondrial permeability transition pore | isolated mouse mitochondria, Ca2+ swelling absorbance, 30 min | inhibition, % at 10 µM | 1.4% of 360,000 active;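 active = inhibition of 50% or more, scaled per plate between neutral and stimulator controls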
SKKanGAS inh – blocks kanamycin growth of S. pyogenes SKKanGAS strain; inhibition, % at 7.5 µM; BacTiter-Glo, 6 h; 1.3% of 300,000 active;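 active = mean replicate score, as percent of positive control median, at least 50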;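 note: strain carries kanamycin resistance gene driven by streptokinase promoter and grows in 40 µg/ml kanamycin; loss of luminescence reflects streptokinase promoter inhibition or plain growth inhibition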
Calb FLC – C. albicans growth modulation with fluconazole | C. albicans CaCi-2 (fluconazole-resistant clinical isolate) + fluconazole, Alamar Blue growth, 48 h | growth inhibition, % (concentration not given with the values) | 0.57% of 300,000 active | AID 1979;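 active = growth inhibition above about 58% in most replicates, limit read from the data, passing the limit was not always enough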;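 note: all wells also contain fluconazole at 8 µg/ml as a sub-toxic cotreatment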
Mdm2-MdmX inh – human Mdm2/MdmX binding inhibition; 3% of 330,000 active; SaOS-2 split-luciferase Mdm2/MdmX complementation, luminescence; AID 485346; inhibition, % at 8 µM;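 active = inhibition of at least 50% at 8 µM in the primary screen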
CSC inhib – blocks cancer stem cells; cancer stem cell-like cells viability, luminescence; 1.1% of 300,000 active; AID 2717; inhibition, % at 7.5 µM; in the data active = inhibition above about 75%; tested in HMLE shEcad cells
Beta cell apopt – beta cell apoptosis inhibition. protection from apoptosis, % (concentration not given with the values). INS-1E cytokine-induced death, ATP luminescence, 48 h; percent of positive-control rescue, neutral wells zero. AID 435005. 0.8% of 300,000 active;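 active = Every replicate reaches about 75%, or at least half do and their mean reaches it too, limit read from the data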;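 note: higher means more ATP so stronger rescue from cytokine killing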
Mdm2-MdmX conf – human Mdm2/MdmX binding inhibition, confirmed | shares compounds with Mdm2-MdmX inh | AID 489028 | 55% of 10,000 active | luminescent assay | inhibition, % at 8 µM; in the data active = inhibition above about 40%
FLuc counter – inhibits full-length luciferase, flagging false Mdm2/MdmX hits; SaOS-2 full-length luciferase counterscreen, luminescence; 77% of 6,200 active; inhibition, % at 8 µM; shares compounds with Mdm2-MdmX inh;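 active = mean inhibition at 8 µM reaching about 37%, which flags the compound as non-specific, limit read from the data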;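 note: p53-null SaOS-2 cells with luciferase driven by a doxycycline-inducible promoter; compound on cells about two nights before reading with doxycycline added after day one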
Of the large screens only hits and unclear results are named; the others gave an inactive call (follow-up assays come after a bar, where shown).

CCCCNc1c(-c2cccc(-c3cc(C(C)=O)cs3)c2)nc2ccc(C)cn12	SKKanGAS inh 52.6, Mdm2-MdmX inh 81.3, CSC inhib 125.3 | Mdm2-MdmX conf 57.8 | FLuc counter 59.7
CCc1cccc(NS(=O)(=O)c2c(C)nc3sc(CC)nn3c2=O)c1	Mdm2-MdmX inh 53 (no result: SKKanGAS inh, Calb FLC) | Mdm2-MdmX conf inactive
Clc1ccccc1CNc1nc2ccccc2n2cnnc12	none
O=[N+]([O-])c1ccc(COc2ccc(-c3[nH]ncc3-c3ccc(Cl)cc3)c(O)c2)cc1	SKKanGAS inh 94.8, Mdm2-MdmX inh 82.5, CSC inhib 82.4 | Mdm2-MdmX conf 51.2 | FLuc counter 42.6
COC(=O)C1=C(C)N(Cc2ccccc2)C(=NCc2ccc3c(c2)OCO3)N[C@H]1c1ccccc1	Mdm2-MdmX inh 56 (no result: SKKanGAS inh, Calb FLC) | Mdm2-MdmX conf inactive
CSc1ccccc1NC(=O)CN(c1ccccc1)S(=O)(=O)N(C)C	none
Cc1cc(C(=O)N/N=C/c2ccc3c(c2)OCO3)c(C)n1-c1ccc(F)cc1	none
N=c1c(C(=O)NC2CCCCC2)cc2c(=O)n3ccccc3nc2n1CCc1ccccc1	Mdm2-MdmX inh 93.9 | Mdm2-MdmX conf 96.6 | FLuc counter inactive
C[C@@H]1CN([C@@H](C)CO)C(=O)Cc2cc(NC(=O)Nc3ccc(F)cc3)ccc2O[C@@H]1CN(C)Cc1ccc(Cl)c(Cl)c1	Mdm2-MdmX inh 100 (no result: SKKanGAS inh, Calb FLC, CSC inhib) | Mdm2-MdmX conf 63 | FLuc counter 56
CCn1ncc(/C=N/N=C2\CCC3C4CCc5cc(O)ccc5C4CCC23C)c1C (configuration not stated)	Calb FLC inconclusive, Mdm2-MdmX inh 50.7 (no result: Beta cell apopt) | Mdm2-MdmX conf inactive
O=C(Nc1ccn(-c2ccccc2)n1)c1ccc(S(=O)(=O)N2CCCCCC2)cc1	none
Cc1nn(-c2ccccc2)c(Cl)c1C1C(C#N)=C(N)Oc2n[nH]c(C)c21 (configuration not stated)	Mdm2-MdmX inh 53.3 | Mdm2-MdmX conf inactive
O=C(c1ccc(Cl)c(S(=O)(=O)N2CCc3ccccc3C2)c1)N1CCN(c2ccccc2)CC1	none
CCOC(=O)c1c(CSc2ccc(CC)cc2)oc2ccc(O)c(CN(C)C)c12	Mdm2-MdmX inh 86.0, CSC inhib 81.5 | Mdm2-MdmX conf 44.1 | FLuc counter 62.8
O=C(NCCc1c[nH]c2ccccc12)C(=O)NCC1OCCN1S(=O)(=O)c1ccc(Cl)cc1 (configuration not stated)	Mdm2-MdmX inh 51 | Mdm2-MdmX conf 49 | FLuc counter 37
CCN(CC(=O)Nc1ccccc1C(F)(F)F)C(=O)CCS(=O)(=O)c1ccc(Cl)cc1	none
COc1ccc(OC)c(/C=C2\SC(=S)N(Cc3cccnc3)C2=O)c1	Mdm2-MdmX inh 73 | Mdm2-MdmX conf 44 | FLuc counter 49
CC[C@H](C)[C@H](NC(=O)OCc1ccccc1)C(=O)OCC(=O)Nc1ccc(N2CCOCC2)cc1	none (no result: Beta cell apopt)
CCOC(=O)NC(NC(=S)Nc1ccccc1OC)C(Cl)(Cl)Cl (configuration not stated)	none (no result: Beta cell apopt)
Cc1ccc(C)c(N2CCN(C(=O)c3ccc(Cn4c(=O)[nH]c5ccccc5c4=O)cc3)CC2)c1	Mdm2-MdmX inh 90.9 | Mdm2-MdmX conf 51.9 | FLuc counter 47.0
COc1ccc(-c2nc(Cn3c(SCc4ccc(F)cc4)nc4ccncc43)c(C)o2)cc1OC	none
O=C(NCc1ccccn1)c1ccccc1OCc1ccccc1Cl	none (no result: SKKanGAS inh, Calb FLC, Mdm2-MdmX inh, CSC inhib, Beta cell apopt)
COc1cc(CNCCc2c[nH]c3ccccc23)ccc1OCc1ccccc1F	Mdm2-MdmX inh 90.1, CSC inhib active | Mdm2-MdmX conf inactive
C=CC[C@@H](CC(=O)N(CCO)Cc1ccccc1)C(=O)N[C@H](COC(=O)[C@@H](CC=C)Cc1ccc(F)cc1)Cc1ccccc1	Mdm2-MdmX inh 70 (no result: SKKanGAS inh, Calb FLC) | Mdm2-MdmX conf inactive
COC(=O)C1=C(C)N(Cc2ccccc2)C(=NCc2ccccc2)N[C@H]1c1cccc(C(F)(F)F)c1	Mdm2-MdmX inh 98, CSC inhib 122, Beta cell apopt 113 (no result: SKKanGAS inh, Calb FLC) | Mdm2-MdmX conf inactive
Cc1sc2nc(C(C)C)nc(SCC(=O)N3CCN(C(=O)c4ccco4)CC3)c2c1C	none
O=[N+]([O-])c1ccc(N/N=C/c2cn(-c3ccccc3)nc2-c2ccccc2)cc1	Mdm2-MdmX inh 57 | Mdm2-MdmX conf inactive | FLuc counter 52
O=C1C=CC(=C(c2ccc(O)cc2)c2ccc(O)cc2)C=C1	Mdm2-MdmX inh 91 (no result: SKKanGAS inh, Calb FLC, CSC inhib) | Mdm2-MdmX conf 70 | FLuc counter 45
CCN(CC)CCN(C(=O)c1cc2ccccc2cc1OC)c1nc2ccc(OC)cc2s1	Calb FLC 80, Mdm2-MdmX inh 51 | Mdm2-MdmX conf inactive
Cc1cccc(N=C2NN=C(c3ccccc3F)CS2)c1C	none
Nc1cccc2c1C(=O)N(C(=O)/C=C/c1cccc(Br)c1)C2=O	none (no result: Mdm2-MdmX inh, CSC inhib, Beta cell apopt)
Cc1ccccc1S(=O)(=O)Cc1ccc(C(=O)N(C)C2CCCCC2)o1	none
Cc1ccc(/C(N)=N/OC(=O)N2CCOCC2)cc1	Mdm2-MdmX inh 94.8 (no result: CSC inhib, Beta cell apopt) | Mdm2-MdmX conf 50.6 | FLuc counter 125.6
CCCCOc1ccc(-c2c(C#N)c(N)nc(SCC(N)=O)c2C#N)cc1	SKKanGAS inh 89.6, Mdm2-MdmX inh 54.7 | Mdm2-MdmX conf inactive
COc1cc(C(=O)Nc2ccc3c(c2)ncn3C)cc(OC)c1OC	Mdm2-MdmX inh 55 | Mdm2-MdmX conf 55 | FLuc counter 58
Cc1cccc(NC(=O)CSc2nnc(CNC(=O)c3ccc(S(=O)(=O)N(C)C)cc3)n2-c2ccccc2)c1	none
C=C1CCC2C(C)(C)[C@H](O)CC[C@@]2(C)[C@@H]1COc1cc(=O)oc2ccccc12 (some centres not stated)	none
CC(C)c1nnc(NC(=O)C2CCN(c3cnccn3)CC2)s1	none (no result: CSC inhib)
CN(C)C(=O)N1CCN(C(=O)N2CCOCC2)CC1	none
O=C(Nc1ccccc1Oc1ccccc1)c1cc([N+](=O)[O-])ccc1Cl	Mdm2-MdmX inh 79 | Mdm2-MdmX conf 48 | FLuc counter 68
CC(C)(C)c1ccc(/C=N/Nc2cccc(C(=O)O)c2)cc1	Mdm2-MdmX inh 69.8 | Mdm2-MdmX conf 61.5 | FLuc counter 115.9
CCOc1ccc(NC(=S)N=Nc2c(O)[nH]c3ccccc23)cc1	SKKanGAS inh 101, Mdm2-MdmX inh 64 | Mdm2-MdmX conf inactive
O=C(Nc1nc(-c2ccc(F)c(F)c2)cs1)Nc1ccc(F)cc1F	Mdm2-MdmX inh 83.0 | Mdm2-MdmX conf 62.4 | FLuc counter inactive
O=C(/C=C/c1ccc(F)cc1)Nc1ccc(S(=O)(=O)Nc2ncccn2)cc1	none
Cc1ccc(-c2cc(C(=O)NCCCN3CCOCC3)c3ccc(Cl)c(C)c3n2)cc1	Mdm2-MdmX inh 50 | Mdm2-MdmX conf 42 | FLuc counter 75
